# From PubChem BioAssay
# PABP1 MLLE inh = inhibitors of microRNA-mediated deadenylation, human PABP1 MLLE binding. AID 588489. P11940. inhibition, % at 20 µM. 360,000 tested, 0.36% active. GST-MLLE / FITC-PAM2 fluorescence polarization; in the data active = inhibition above about 35%, passing the limit was not always enough;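 also: plate controls were DMSO wells with GST-MLLE for no effect and wells lacking GST-MLLE protein for full effect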
# Target sequence (P11940 whole entry, looked up): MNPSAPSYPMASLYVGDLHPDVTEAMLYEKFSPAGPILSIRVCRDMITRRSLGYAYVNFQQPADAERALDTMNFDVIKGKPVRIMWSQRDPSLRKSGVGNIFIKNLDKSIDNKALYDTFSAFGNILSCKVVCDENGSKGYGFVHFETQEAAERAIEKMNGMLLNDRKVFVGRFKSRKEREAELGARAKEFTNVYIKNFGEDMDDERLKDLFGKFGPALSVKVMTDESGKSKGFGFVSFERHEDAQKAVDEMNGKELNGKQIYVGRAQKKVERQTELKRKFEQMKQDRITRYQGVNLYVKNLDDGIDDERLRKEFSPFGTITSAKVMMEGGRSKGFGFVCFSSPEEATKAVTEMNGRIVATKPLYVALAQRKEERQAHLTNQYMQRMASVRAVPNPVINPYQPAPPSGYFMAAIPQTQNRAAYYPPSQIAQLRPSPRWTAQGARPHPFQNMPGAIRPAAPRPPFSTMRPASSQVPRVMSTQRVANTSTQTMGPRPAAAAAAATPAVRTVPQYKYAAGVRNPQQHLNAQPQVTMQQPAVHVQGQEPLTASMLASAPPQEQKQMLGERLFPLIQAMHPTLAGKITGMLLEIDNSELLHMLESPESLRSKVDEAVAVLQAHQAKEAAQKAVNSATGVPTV
# PERK inhibitor = inhibitors of human PERK kinase. Q9NZJ5. CHO PERK-DD fusion, SEAP luminescence translation reporter. inhibition, % at 5.6 µM. 220,000 tested, 0.17% active;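 active = inhibition above the mean inhibition of all tested compounds plus 3 SD, set separately per screening campaign, cut at about 2.9% in these data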;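 also: PERK kinase domain activated by AP20187 dimerizer at 100 nM; 0% = DMSO with dimerizer and 100% = rapamycin at 8.4 µM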
# eIF4H inh = inhibitors of RNA binding by human eIF4H; Q15056; eIF4H fluorescence polarization binding assay; inhibition, % at 35 µM; 290,000 tested, 0.94% active; AID 2012;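 also: calls also rest on retests at 20 µM and on dose response follow-up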
# PABP polyA inh = PABP-poly(A) binding inhibition. PABP-poly(A) RNA binding, fluorescence polarization. inhibition, % at 35 µM. 290,000 tested, 1% active. AID 2014;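 also: calls also rest on retests at 20 µM and on dose response follow-up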
# GRK2 inh = blocks RNA aptamer binding to human GRK2; bead flow cytometry, FAM-aptamer displacement from GRK2; P25098; AID 488847; inhibition of aptamer binding, % at 10 µM; 330,000 tested, 0.59% active;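 active = inhibition of aptamer binding above 40%, roughly 3 SD of noise, on plates passing a quality check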;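 also: median bead fluorescence of bound FAM aptamer so fluorescent compounds give negative values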
# Numbers without * were called inactive; i = inactive; ? = inconclusive; nt = no result shown; + = active, no number. Most compounds without a hit are left out; they make up all but 1.9% or so of the library. Unless noted, no rule for the calls is given here.
SMILES,PABP1 MLLE inh,PERK inhibitor,eIF4H inh,PABP polyA inh,GRK2 inh
NS(=O)(=O)c1ccc(N=Nc2c[nH]c(=O)c(O)c2)cc1,101.7,-0.5,53.9*,32.8*,7.0
Cc1ccccc1C(=O)N1CCC(C(=O)OCc2ccccn2)CC1,3.8,nt,nt,nt,2.0
O=[N+]([O-])/C(C(=C(Cl)Cl)N1CCN(Cc2ccccc2)CC1)=C1\NCCN1Cc1ccc(Cl)nc1,-5.0,0.3,4.4,3.2,0.0
O=c1c2c3c(sc2nc(NCCO)n1Cc1ccco1)CCCCC3,12.0,-0.3,5.2,3.9,4.0
O=c1nc(/C=C/c2cccn2-c2ccc([N+](=O)[O-])cc2)cc(C(F)(F)F)[nH]1,-74.7,0.9,59.6*,+,2.0
O=C(CNC(=O)C12CC3CC(CC(C3)C1)C2)NC1=NCCS1,44.8*,1.4,-5.3,4.0,4.0
CCN(CC)c1ccc(/C=C2\C(=O)c3ccc(C(=O)O)cc3C2=O)cc1,i,0.7,?,-5.7,14.0
O=C(N/N=C/c1ccc[nH]1)c1cc2ccccc2cc1O,-14.9,nt,76.1*,28.0,2.0
O=C(COC(=O)CCOc1ccccc1)NCc1ccco1,-8.4,1.5,93.6*,67.2*,13.0
Cn1c(C(=O)N[C@@H](C(=O)O)c2ccccc2)cc2cc(Cl)ccc21,-17.0,nt,61.9,38.8*,0.0
O=c1[nH]c(=S)[nH]c2c1CN(Cc1ccc(F)cc1)CC2,38.5*,nt,nt,nt,0.0
COc1cc(O)c2c(c1)OC(C)(C)CC2=O,-10.3,1.1,7.3,11.3,4.0
O=C(O)c1ccc(O)c(N2C(=O)Nc3ccccc3N2O)c1,-10.1,0.8,53.4*,6.5*,2.0
COc1cc(CNCc2cccs2)ccc1OCc1cccs1,8.5,-1.2,-5.2,5.2,2.0
O=C1[C@@H](Oc2ccccc2)[C@@H](c2ccccc2)N1c1ccccc1,3.5,nt,nt,nt,41.0*
Cn1c(SCC(=O)c2ccc(O)c(O)c2)nnc1-c1ccccc1,8.5,nt,3.3,17.2,1.0
O=C(Nc1cccc(Cl)c1N1CCCCC1)c1ccc(N2CCOCC2)c([N+](=O)[O-])c1,-4.4,1.2,+,71.3*,1.0
N#C/C(=C\c1ccc(O)c(O)c1)C(=O)Nc1cccc2ncccc12,-57.2,nt,89.6*,68.4*,6.0
N/C(=N\OC(=O)c1cnn(-c2ccccc2)c1C(F)(F)F)c1ccc(C(F)(F)F)cc1,0.5,0.7,-6.3,-7.9,3.0
O=C(CSc1nnc(C2COc3ccccc3O2)o1)N1CCCC1 (stereo not drawn),39.2*,0.5,6.2,6.0,3.0
COc1cc(C2Nc3cccc4cccc(c34)N2)cc(OC)c1OC(C)=O,21.4,0.9,89.0*,57.4*,0.0
Cc1cc(C)c2c(N)c(C(=O)NCC3CCCCC3)sc2n1,39.7*,-1.1,-0.2,13.9,1.0
O=C(O)COc1ccccc1C(Nc1ccccn1)c1cc(Cl)c2cccnc2c1O (stereo not drawn),32.1,0.9,53.8*,6.4*,0.0
CCOC(=O)C1=C[C@@H](C(C)C)N(S(=O)(=O)c2ccc(C)cc2)[C@H]1c1ccc(C(F)(F)F)cc1,6.3,nt,nt,nt,nt
COc1ccc2nc(-c3ccccc3)nc(SC)c2c1,-7.9,nt,nt,nt,nt
SMILES,PABP1 MLLE inh,PERK inhibitor,eIF4H inh,PABP polyA inh,GRK2 inh
Nc1nc(-c2ccccn2)nc(N)c1Cc1ccc(Cl)cc1Cl,-7.7,-1.3,70.3*,-10.9,0.0
O=C(COC(=O)Cc1ccc(S(=O)(=O)N2CCOCC2)s1)Nc1ccc(OC(F)F)cc1,5.2,nt,nt,nt,2.0
Cn1c2ccccc2c2cc(/C=N/NC(=O)c3cc(O)ccc3O)ccc21,-0.7,nt,86.0*,73.7*,10.0
Cc1nnc2ccc(-c3ccc(NC(=O)c4ccco4)cc3)nn12,-10.9,0.8,74.1*,-13.1,4.0
COc1ccc(NC2=NCC(Cc3ccc(Br)cc3)S2)cc1 (stereo not drawn),-0.9,-0.2,-0.5,-11.4,0.0
O=C(O)c1ccc2c(c1)C(=O)N(N1C(=O)c3ccccc3C1=O)C2=O,4.8,0.7,-11.7,122.4*,2.0
CCC(=O)NNC(=O)CCC(=O)Nc1cccc(Cl)c1C,9.1,3.0*,30.1,-0.3,0.0
Cc1cc(O)c(C2=Nc3ccccc3SC(c3ccc(Cl)cc3)C2)c(=O)o1 (stereo not drawn),27.4,0.8,-3.9,5.8,2.0
CCc1cc(C(=O)Nc2ccc(S(=O)(=O)NC3=NCCCCC3)cc2)sc1C,-21.0,nt,nt,nt,2.0
C=CC[n+]1c(-c2ccc(OC)cc2)csc1NNC(=O)Nc1ccccc1,-50.6,-0.8,69.5*,69.7*,1.0
CN1CCN(c2nc3c(c(=O)[nH]c(=O)n3C)n2CCCSc2nnnn2-c2ccccc2)CC1,-11.9,-0.6,3.3,-13.5,2.0
Brc1ccc(-c2nc3c4ccccc4ccn3c2Cc2ccccc2)cc1,-15.7,nt,nt,nt,nt
CCCn1c(/C=C/c2cc[n+](C)cc2)nc2ccccc21,-19.9,nt,38.5,87.7*,4.0
